High-throughput results: PubChem BioAssay, The Scripps Research Institute Molecular Screening Center
This is a sample that favours compounds with a hit; in the whole collection about 3.2% have one here.
rCAG RNA binder = r(CAG) repeat RNA binding; TO-PRO-1 dye displacement fluorescence; 370,000 compounds, 1.3% hits; AID 651821; inhibition, % at 3 µM;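 active = inhibition above the plate cutoff, the mean of all test compounds on that plate plus 3 SD, cut at about 35% in these data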;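 note: 0% = DMSO alone and 100% = 100 µM mitoxantrone as full dye displacement; higher means more dye released from RNA so lower well fluorescence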
PG9 Ab binder = binds the HIV-1 gp120 antibody PG9 | inhibition, % at 6.7 µM | AID 624416 | 360,000 compounds, 0.43% hits | TR-FRET gp120-PG9 antibody binding; in the data active = inhibition above about 8.5%
MsrA act = activates bovine MsrA enzyme | purified bovine MsrA, absorbance read-out | activation, % at 10.6 µM | 360,000 compounds, 0.3% hits | AID 602163; in the data active = activation above about 7.5%;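 note: 0% = vehicle and 100% = reference activator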
sPLA2-III inh = Inhibits HGIII-sPLA2 liposome hydrolysis, primary screen; QFRET BODIPY PC-A2 liposome hydrolysis, fluorescence; inhibition, % at 12.2 µM; 370,000 compounds, 0.56% hits; AID 743126;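 active = inhibition above mean plus 3 SD of compounds lying within the high and low control bounds, cut at about 19% in these data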;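 note: 0% = median of test compound wells and 100% = no enzyme DMSO wells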
Target sequence (Q9NZ20 whole entry, looked up): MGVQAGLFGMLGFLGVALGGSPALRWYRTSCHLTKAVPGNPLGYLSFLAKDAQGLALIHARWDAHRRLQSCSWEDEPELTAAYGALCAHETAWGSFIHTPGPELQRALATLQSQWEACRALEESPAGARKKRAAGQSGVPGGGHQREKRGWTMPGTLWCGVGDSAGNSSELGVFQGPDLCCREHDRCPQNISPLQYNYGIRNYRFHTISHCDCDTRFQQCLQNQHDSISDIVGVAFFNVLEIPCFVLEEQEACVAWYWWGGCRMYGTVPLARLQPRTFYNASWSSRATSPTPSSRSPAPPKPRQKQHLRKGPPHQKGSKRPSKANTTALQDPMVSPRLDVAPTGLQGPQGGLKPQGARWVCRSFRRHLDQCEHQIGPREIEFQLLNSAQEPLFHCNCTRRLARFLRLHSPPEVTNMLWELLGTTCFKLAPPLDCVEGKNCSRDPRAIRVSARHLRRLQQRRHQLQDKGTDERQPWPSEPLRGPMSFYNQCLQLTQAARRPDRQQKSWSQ
MsrA inhibitor = inhibits bovine methionine sulfoxide reductase A; purified bovine MsrA, absorbance read-out; inhibition, % at 15.5 µM; 360,000 compounds, 0.75% hits; in the data active = inhibition above about 4.5%;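 note: 0% = vehicle wells with enzyme and 100% = reference inhibitor wells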
rCAG bind conf = r(CAG) RNA repeat binding, confirmation. shares compounds with rCAG RNA binder. TO-PRO-1 dye displacement fluorescence. inhibition, % at 3 µM. 4,300 compounds, 70% hits;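 active = inhibition above a per-plate cutoff, the mean inhibition of sample wells plus 3 SD, cut at about 35% in these data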;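 note: loss of TO-PRO-1 fluorescence as compound displaces dye from 1x1 AA loop RNA; 0% = DMSO only wells and 100% = 100 µM mitoxantrone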
dCAG dye counter = counter-screen for rCAG RNA binders: DNA CAG dye complex inhibitors. shares compounds with rCAG RNA binder. d(CAG) DNA oligo TO-PRO-1 dye displacement, fluorescence. inhibition, % at 3 µM. 4,300 compounds, 94% hits. AID 652068;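 active = inhibition above its plate's cutoff, the mean test-well inhibition plus 3 SD, cut at about 4.8% in these data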;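 note: 0% = DNA dye mix with DMSO and 100% = 100 µM mitoxantrone; hits displace the dye from DNA and so lower well fluorescence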
Starred values were filed as active, the others as inactive; / = no result shown.

SMILES | rCAG RNA binder | PG9 Ab binder | MsrA act | sPLA2-III inh | MsrA inhibitor | rCAG bind conf | dCAG dye counter
CCOc1ccc(/C=C/c2nc(C#N)c(NCCCOC)o2)cc1 | -3 | 1 | -1 | 5 | 4 | / | /
CCn1c2ccccc2c2cc(NC(=O)c3ccccc3-c3ccccc3C(=O)O)ccc21 | 75* | 1 | -2 | -26 | 0 | 65* | 26*
Cc1ccc2nc(-c3cccc(Br)c3)c(Cc3ccccc3C(F)(F)F)n2c1 | 35* | -2 | -2 | -19 | 0 | 22 | 4.8*
O=C1c2ccccc2-c2cccnc21 | 0 | -2 | -4 | 13 | 1 | / | /
COc1ccc(C2C(C#N)=C(N)Oc3c2c(-c2ccccc2)nn3-c2ccccc2)c(OC)c1OC (stereo not given) | 42* | -2 | -9 | -2 | 1 | 23 | 10*
Cc1ccc(C2(c3ccc(C)cc3)CC2C(=O)Nc2ccc([N+](=O)[O-])cc2O)cc1 (stereo not given) | 66* | 0 | -4 | -6 | 2 | 62* | 29*
N#C/C(=N\Nc1ccc(Cl)cc1)C(=O)c1ccsc1 | 47* | -2 | -4 | -11 | 0 | 40* | 8.1*
COc1cc(/C=N/NC(=O)Cc2nnc(NC(=O)c3ccccc3)s2)ccc1O | 38* | -2 | -4 | -4 | 2 | 15 | 7.5*
O=C(c1cccs1)N1CC[C@H]2[C@H](CCCN2Cc2ccc(F)cc2)C1 | 1 | / | / | 0 | / | / | /
COc1ccc(N(CC(=O)NCc2ccc(F)cc2)C(=O)c2snc(C(N)=O)c2N)cc1 | -2 | -2 | -3 | -2 | 1 | / | /
CC(=O)[C@H]1CC[C@H]2[C@@H]3CC=C4C[C@@H](OS(=O)(=O)O)CC[C@]4(C)[C@H]3CC[C@]12C | 39* | 0 | 0 | -13 | -2 | 39* | 9.8*
CCCCNC(=O)C(NC(=O)c1ccc(-c2ccccc2)cc1)C(=O)c1ccccc1 (stereo not given) | 3 | 2 | / | 11 | 1 | / | /
Cc1c(CCC(=O)NCCCCCC(=O)O)c(=O)oc2cc3occ(-c4ccccc4)c3cc12 | 10 | 0 | -2 | -8 | 0 | / | /
COc1cc(OC)cc(-c2c(-c3cccs3)c3cc(Br)ccc3n2C)c1 | 40* | -1 | -3 | 6 | 1 | 10 | 9.3*
CC1CCc2c(sc(NC(=O)c3cccs3)c2C(=O)O)C1 (stereo not given) | 25 | -3 | -1 | -8 | 1 | / | /
Cc1nc(N2CCN(Cc3ccc(Cl)cc3)CC2)c2oc3ccccc3c2n1 | 1 | -1 | -6 | -1 | 1 | / | /
CC(C)OP(=O)(OC(C)C)C1(NS(=O)(=O)c2ccc(Cl)cc2)C=C(Cl)C(=O)C(Cl)=C1 | 40* | 1 | 0 | -2 | 2 | 27 | 5.9*
COc1ccccc1CN(C)C(=O)c1cccc(S(=O)(=O)N2CCCc3ccccc32)c1 | 1 | 3 | -3 | -3 | 0 | / | /
COC(=O)c1sc(N2C(=O)C(O)=C(C(=O)c3ccc(C)o3)C2c2ccc(OC)c(OC)c2)nc1C (stereo not given) | 37* | 0 | -6 | -5 | 3 | 36* | 9.9*
CCN1C(=NCCc2ccc(Br)cc2)N[C@@H](c2ccccc2)[C@H](C(=O)OC)[C@H]1C | 2 | 1 | 4 | 11 | 0 | / | /
COc1ccccc1-c1cc(-c2ccccc2)nc(SCC(=O)O)c1C#N | 47* | -1 | -1 | -21 | 1 | 37* | 9.6*
CC(C)c1ccc(NC(=O)Nc2nc(C(N)C3CCCCC3)cs2)cc1 (stereo not given) | 35* | 1 | 3 | 7 | -2 | 21 | 5.5*
O=c1ccc2cc(S(=O)(=O)N3CCN(c4ccccc4F)CC3)ccc2o1 | 0 | 1 | 3 | 0 | 1 | / | /
CCN(CC)CCCN1C(=O)C2=C(C1=O)C1N(C)c3ccccc3[C@@]13C[C@@H](CO)N(C(=O)CCC(=O)OC)C3=N2 (stereo not given in full) | 2 | / | / | 0 | / | / | /
Cc1sc(NC(=O)C2CC=CCC2C(=O)O)c(C(=O)OC(C)C)c1C (stereo not given) | 41* | 3 | 1 | 5 | 2 | 33 | 5.8*
SMILES | rCAG RNA binder | PG9 Ab binder | MsrA act | sPLA2-III inh | MsrA inhibitor | rCAG bind conf | dCAG dye counter
CCOC(=O)/C(=N/Nc1ccc(C)cc1)S(=O)(=O)c1ccc(Cl)cc1 | 0 | -1 | -2 | 1 | 0 | / | /
O=C(O)c1ccc(NNC(=S)Nc2cc(C(F)(F)F)ccc2Cl)cc1 | 39* | -1 | -2 | -16 | 1 | 15 | 4.7*
O=C(O)C(Cc1c[nH]c2ccccc12)N1C(=O)C2C3c4ccccc4C(c4ccccc43)[C@@H]2C1=O (stereo not given in full) | 50* | 3 | -2 | -87 | 1 | 45* | 12*
Cc1ccc(C)c2nc(SCC(=O)Nc3ccc4c(c3)OCO4)c(C#N)cc12 | -2 | -2 | -5 | 0 | 0 | / | /
CCN1C(=O)/C(=C2/Sc3ccc(OC)cc3N2C)SC1=Nc1ccc(OC)cc1 | 6 | -2 | -2 | 1 | 1 | / | /
Cc1cccc2c(N=NC(=O)c3ccc(NS(=O)(=O)c4cccs4)cc3)c(O)[nH]c12 | 42* | -2 | 0 | 13 | 3 | 72* | 30*
O=C(Cn1cc(COc2ccc(Cl)c(Cl)c2)nn1)NS(=O)(=O)c1ccccc1C(F)(F)F | 59* | 0 | -1 | -46 | 2 | 63* | 16*
COC(=O)[C@]12C[C@H](CC(=O)NCCC(C)C)C(=O)N(Cc3ccc(Cl)cc3Cl)C1=C[C@H](C1CCCC1)O[C@@H]2C | 1 | / | / | 0 | / | / | /
O=C(NCc1ccco1)c1ccccc1NS(=O)(=O)c1ccc(Br)s1 | 44* | 1 | -2 | -48 | 0 | 48* | 16*
C=CCn1c(CSCc2ccc(Cl)cc2Cl)nnc1SCC(=O)Nc1ccc(C(=O)O)cc1 | 36* | -2 | -5 | -24 | 0 | 53* | 16*
COC(=O)[C@]12C[C@H](CC(=O)NCc3cccc(C(F)(F)F)c3)C(=O)N(Cc3cccc4ccccc34)C1=C[C@H](C(C)(C)C)O[C@@H]2C | 2 | / | / | -9 | / | / | /
CCOC(=O)N1C(=O)C[C@](Sc2ccc(OC)cc2)(C(=O)N2CCN(C(C)=O)CC2)[C@H]1c1ccc(OC)cc1 | 3 | / | / | 3 | / | / | /
CCOC(=O)[C@@]12CCC3=C1N(CCC3)C(=O)[C@H](CC(=O)NCc1cccs1)C2 | 3 | / | / | 6 | / | / | /
CC(C)CN1C(=O)[C@@]2(CC(=O)N(C)C2c2ccccc2)c2cc(-n3cc(CO)nn3)ccc21 (stereo not given in full) | 3 | / | / | 1 | / | / | /
COc1cc2cc3c(N)c(C(=O)NCc4ccco4)sc3nc2cc1OC | / | / | -6 | / | / | / | /
CN(C)[C@@H]1CCN(c2cccc3c2S(=O)(=O)N(C2CC2)CCCO3)C1 | 5 | / | / | -2 | / | / | /
CCC(Sc1nc(C)cc(=O)[nH]1)C(=O)Nc1nc(-c2ccccc2)cs1 (stereo not given) | 49* | -3 | -1 | -5 | 0 | 60* | 23*
